In assay [1] the test system is TRPC4 beta (transient receptor potential cation channel C4), mouse. Nature of the assay: TRPC4 cation channel opening, retest – cell-based, Fluo4 calcium, HEK293 TRPC4beta/mu-opioid, duplicates, 10 µM, confirmation (AID 2426). The conditions noted are these: Fluo4 calcium fluorescence, at 10 µM; active compounds read high.
Assay [2] has as its system transient receptor potential cation channel C4 beta (TRPC4), mouse. Nature of the assay: TRPC4 cation channel opening, second retest – cell-based, second round, Fluo4, HEK293 TRPC4beta/mu-opioid, 1 µM, confirmation (AID 2461;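 active means primary screen active and over 50% activation in each of two duplicate runs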). The conditions noted are these: Fluo4 calcium fluorescence, at 1 µM; active compounds read high.
The test system of assay [3] is TRPC4 (transient receptor potential cation channel C4 beta), mouse. Nature of the assay: potentiation of DAMGO EC20 TRPC4 response – cell-based, second round, Fluo-4, HEK293 TRPC4beta/mu-opioid, 1 µM, confirmation (AID 2554;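 active means primary screen hit whose fluorescence ratio, in both repeats, exceeds the weak agonist control mean by 3 SD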). To be noted: DAMGO EC20, Fluo-4 calcium flux, at 1 µM; active compounds read high. A general note: Calcium assays in cells follow changes in intracellular calcium, usually with a dye or a luminescent sensor.

The subject of assay [4] is TRPC4 beta (transient receptor potential cation channel C4), mouse. Nature of the assay: potentiation of DAMGO EC20 TRPC4 response – cell-based, Fluo-4, HEK293 TRPC4beta/mu-opioid, confirmation (AID 2555;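 active means primary screen hit whose calcium fluorescence ratio, in both repeats, exceeds the weak agonist control mean by 3 SD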). To be noted: DAMGO EC20, Fluo-4 calcium flux, at 10 µM; active compounds read high.
Assay [5] concerns the target Short transient receptor potential channel 4 (Mus musculus) (UniProt Q9QUQ5). Nature of the assay: blockers of DAMGO-evoked TRPC4 calcium flux – cell-based, Fluo4, HEK293 TRPC4beta/mu-opioid, confirmation (AID 2636;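 active means calcium signal cut by more than 3 SD below the full-agonist control yet still positive, in both repeats and the earlier primary screen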). The conditions noted are these: at 10 µM; active compounds read high.
Assay [6] has the same target. As to the kind of experiment: blockers of DAMGO-evoked TRPC4 calcium flux – cell-based, second round, Fluo4, HEK293 TRPC4beta/mu-opioid, 1 µM, confirmation (AID 2637;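 active means calcium signal ratio cut to more than 3 SD under the fully stimulated control mean yet still positive, in both repeats and the primary screen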). The conditions noted are these: at 1 µM; active compounds read high.
Assay [7] has the same target. Nature of the assay: calcium entry via TRPC4 opening agents – cell-based, HEK293 TRPC4/mu-opioid, Fluo-4 calcium, dose response (AID 434937;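 active means primary screen activator hit with a dose response curve and TRPC4 channel activation at any tested dose; inactive means no activation, no dose response, or not a primary hit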).
Assay [8] has the same target. As to the kind of experiment: potentiation of DAMGO-evoked TRPC4 calcium signal – cell-based, HEK293 TRPC4/mu-opioid, Fluo-4 calcium, EC20 DAMGO, dose response (AID 434941;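 active means earlier screen potentiator hit that boosts the TRPC4 ion channel at some dose, with a dose response; inactive means no potentiation, no dose response, or not a prior hit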;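 further: calcium entry triggered by an EC20 dose of DAMGO at the co-expressed mu-opioid receptor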).
The target is the same in assay [9]. As to the kind of experiment: block of DAMGO-driven TRPC4 calcium entry – cell-based, HEK293 TRPC4/mu-opioid, Fluo-4 calcium, dose response (AID 434942;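 active means primary screen inhibitor hit that blocks the TRPC4 channel at some tested dose, yielding a dose curve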).
Assay [10] concerns the target Short transient receptor potential channel 6 (Mus musculus) (UniProt Q61143). Nature of the assay: TRPC6 blockade by TRPC4 inhibitor hits – cell-based, HEK293, membrane potential dye, duplicate, selectivity assay for TRPC4 inhibitor project, confirmation (AID 434948;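 active means active in primary screen and both duplicates, each dropping signal beyond three positive-control SD with fluorescence still positive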). To be noted: HEK293 TRPC6, membrane potential dye fluorescence, at 10 µM, stimulated with maximal-effect acetylcholine; active compounds read high.

Assay [11] has the same target. As to the kind of experiment: TRPC6 opening by TRPC4 activator hits – cell-based, HEK293, membrane potential dye, duplicate, selectivity assay for TRPC4 activator project, confirmation (AID 434950;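 active means membrane potential signal rise above negative control mean plus 3 SD in both duplicates, also active in the earlier TRPC4 screen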). The conditions noted are these: HEK293 TRPC6, membrane potential fluorescence, at 10 µM; activation: active compounds read high; outcome: activation.
The target is the same in assay [12]. Nature of the assay: positive modulators of mouse TRPC6 channel – HEK293 cells, membrane potential dye, duplicate, selectivity assay for TRPC4 potentiator project, confirmation (AID 434952;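 active means compound raising the membrane signal above positive-control mean plus 3 SD in both repeats, and a primary screen hit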). To be noted: HEK293 TRPC6, membrane potential dye fluorescence, at 10 µM, maximal acetylcholine added after compound; active compounds read high.
For assay [13], the target named is Short transient receptor potential channel 4 (Mus musculus) (UniProt Q9QUQ5). As to the kind of experiment: calcium flux activators in TRPC4/5HT1a cells, counter-screen for TRPC4 activator project, cell-based, second counter screen, HEK293 TRPC4/5HT1a, Fluo-4 (AID 434977;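 active means calcium signal rise above buffer-control mean plus 5 SD in both duplicates, and also a hit in the primary screen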). To be noted: Fluo-4 calcium flux, at 10 µM; active compounds read high.
The nature of assay [14]: serotonin-gated TRPC4 signal block – cell-based, second counter screen, HEK293 TRPC4/5HT1a, Fluo-4, counter-screen for TRPC4 inhibitor project, confirmation (AID 434978;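 active means primary screen active whose calcium signal fell more than 3 SD beyond the full-serotonin control mean in both duplicate plates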;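 on outcome: serotonin given first at submaximal then at maximal dose after compound preincubation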). To be noted: Fluo-4 calcium flux, at 10 µM, serotonin added to trigger calcium flux; active compounds read high. On the technique in general: Counterscreens check selectivity or assay interference.
In assay [15] the test system is TRPC4 (mouse), co-expressed with 5HT1a in HEK293. As to the kind of experiment: enhancement of serotonin-evoked TRPC4 response – cell-based, second counter screen, HEK293 TRPC4/5HT1a, Fluo-4, counter-screen for TRPC4 potentiator project, confirmation (AID 434979;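 active means signal rise over 3 SD above mean of control wells given weak agonist, in both repeats and first screen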). The conditions noted are these: Fluo-4 calcium flux, at 10 µM, serotonin added at its EC20 dose; active compounds read high.

A short description of assay [16]: nonspecific calcium rise without TRPC4 – cell-based, HEK293 mu-opioid receptor line, counter-screen for TRPC4 activator project, confirmation (AID 449723;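 active means hit in primary screen, with calcium signal over 5 SD above buffer well mean in both duplicates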;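 further: counter screen cells carry the mu-opioid receptor alone and lack TRPC4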). To be noted: HEK293 mu-opioid cells, Fluo-4 calcium fluorescence, at 10 µM; active compounds read high.
A short description of assay [17]: nonspecific potentiation of DAMGO calcium response – cell-based, HEK293 mu-opioid receptor line, counter-screen for TRPC4 allosteric potentiator project, confirmation (AID 449724;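 active means calcium signal rise more than 3 SD above the low-dose agonist control mean, in both duplicate plates and the primary screen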;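 further: HEK293 cells carrying mu-opioid receptor only with no TRPC4 channel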). The conditions noted are these: HEK293 mu-opioid receptor cells, Fluo-4 calcium flux, at 10 µM, compound added before EC20 DAMGO stimulus; active compounds read high.

For some of these results: Entries with a potency or affinity are not part of this list. Calls of active or inactive are those of the source.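 How the source made its calls, unless noted: active means fluorescence ratio normalized to control raised more than 50% in primary screen plus both repeat runs; inactive means the rest.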

Chain of Short transient receptor potential channel 6 (Mus musculus) (Q61143 whole entry, looked up): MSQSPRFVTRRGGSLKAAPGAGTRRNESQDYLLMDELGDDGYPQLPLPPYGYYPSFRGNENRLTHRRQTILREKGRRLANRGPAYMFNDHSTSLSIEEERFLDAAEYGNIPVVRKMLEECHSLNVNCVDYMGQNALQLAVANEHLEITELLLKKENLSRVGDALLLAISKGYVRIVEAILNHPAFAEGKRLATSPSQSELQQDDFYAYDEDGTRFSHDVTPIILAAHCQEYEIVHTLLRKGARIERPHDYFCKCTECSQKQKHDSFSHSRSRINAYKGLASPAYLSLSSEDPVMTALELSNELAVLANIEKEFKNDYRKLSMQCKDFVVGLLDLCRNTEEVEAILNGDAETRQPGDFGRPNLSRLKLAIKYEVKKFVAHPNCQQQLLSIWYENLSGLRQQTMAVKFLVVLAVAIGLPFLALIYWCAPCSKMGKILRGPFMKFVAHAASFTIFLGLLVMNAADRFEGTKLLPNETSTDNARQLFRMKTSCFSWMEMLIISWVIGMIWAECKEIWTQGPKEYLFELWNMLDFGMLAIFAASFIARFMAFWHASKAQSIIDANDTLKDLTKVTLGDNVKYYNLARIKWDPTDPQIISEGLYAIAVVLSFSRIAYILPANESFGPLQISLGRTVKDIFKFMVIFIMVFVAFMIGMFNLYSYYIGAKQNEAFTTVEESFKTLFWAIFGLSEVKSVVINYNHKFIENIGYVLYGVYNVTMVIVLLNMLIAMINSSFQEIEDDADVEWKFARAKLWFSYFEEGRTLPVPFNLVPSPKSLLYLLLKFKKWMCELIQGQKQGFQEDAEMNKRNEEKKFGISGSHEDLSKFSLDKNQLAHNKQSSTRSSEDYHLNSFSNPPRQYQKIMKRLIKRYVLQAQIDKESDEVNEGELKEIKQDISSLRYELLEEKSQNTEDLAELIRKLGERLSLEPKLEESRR
Chain of Short transient receptor potential channel 4 (Mus musculus) (Q9QUQ5 whole entry, looked up): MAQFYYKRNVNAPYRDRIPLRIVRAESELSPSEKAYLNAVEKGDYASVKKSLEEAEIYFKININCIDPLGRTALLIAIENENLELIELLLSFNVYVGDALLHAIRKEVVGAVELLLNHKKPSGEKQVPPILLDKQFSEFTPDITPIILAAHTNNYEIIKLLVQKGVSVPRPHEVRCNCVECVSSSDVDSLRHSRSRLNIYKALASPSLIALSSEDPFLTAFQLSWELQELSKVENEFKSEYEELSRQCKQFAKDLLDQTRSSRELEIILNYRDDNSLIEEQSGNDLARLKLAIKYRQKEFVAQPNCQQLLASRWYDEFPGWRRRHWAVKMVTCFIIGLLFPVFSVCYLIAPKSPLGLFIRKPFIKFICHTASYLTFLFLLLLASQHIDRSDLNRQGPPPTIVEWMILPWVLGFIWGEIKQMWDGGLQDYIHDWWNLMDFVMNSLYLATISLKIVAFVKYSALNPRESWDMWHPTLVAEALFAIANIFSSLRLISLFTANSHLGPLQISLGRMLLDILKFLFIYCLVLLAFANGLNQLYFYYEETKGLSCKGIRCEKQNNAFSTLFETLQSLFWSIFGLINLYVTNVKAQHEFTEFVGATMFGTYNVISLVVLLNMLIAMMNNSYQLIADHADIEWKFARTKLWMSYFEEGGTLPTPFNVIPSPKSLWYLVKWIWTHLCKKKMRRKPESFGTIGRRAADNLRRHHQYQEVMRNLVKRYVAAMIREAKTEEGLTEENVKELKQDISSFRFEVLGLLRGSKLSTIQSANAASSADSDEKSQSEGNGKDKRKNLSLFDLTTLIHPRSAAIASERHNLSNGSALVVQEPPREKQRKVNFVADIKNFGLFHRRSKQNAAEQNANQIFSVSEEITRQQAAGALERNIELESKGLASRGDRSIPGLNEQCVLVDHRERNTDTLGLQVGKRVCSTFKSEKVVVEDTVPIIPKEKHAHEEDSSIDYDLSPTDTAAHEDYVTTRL

As to `COc1cc(Br)cc(C2C3=C(CCCC3=O)N(c3ccc(F)cc3)C3=C2C(=O)CCC3)c1O`, the result in assay [1], in assay [2], in assay [3], in [5], in assay [6] and in [7] was inactive. Moreover, the outcome in assay [8], in [9], in [10], in assay [11], in [12] and in assay [13] was inactive. The outcome in [14], in [16] and in assay [17] was inactive. The potentiation in assay [4] is 29% (active); in [15], 31.7% (active).

On to `Cc1cc2cc(CN(Cc3cccs3)C(=S)NCc3ccco3)c(=O)[nH]c2cc1C`, for which the outcome in [1], in [2], in assay [3], in [4], in [5] and in assay [6] was inactive. For the same compound, the result in assay [7], in assay [8], in [9], in [10], in [11] and in [12] was inactive. Besides, the result in [13], in [14], in assay [15], in assay [16] and in assay [17] was inactive.

With `CCOCCCn1cnc2c(c1=O)c1nc3ccccc3nc1n2-c1ccc(C)cc1`, the result in assay [1], in [2], in [3], in [4], in assay [5] and in assay [6] was inactive. Further, the outcome in assay [7], in [8], in assay [9], in assay [10], in assay [11] and in [12] was inactive. Also, the outcome in assay [13], in assay [14], in assay [15], in assay [16] and in assay [17] was inactive.

In the case of `Cc1ccc(-n2c(SCc3cc(=O)n4ccsc4n3)nnc2-c2cccnc2)c(C)c1`, the result in assay [1], in [2], in assay [3], in assay [4], in assay [5] and in assay [6] was inactive. For the same compound, the result in [7], in assay [8], in assay [9], in assay [10], in assay [11] and in assay [12] was inactive. Also, the result in assay [13], in assay [14], in assay [15], in assay [16] and in [17] was inactive.

As to `OC(c1ccccc1)(c1ccccc1)C1CCN(C(=S)NC2CCCC2)CC1`, the outcome in assay [1], in assay [2], in assay [3], in assay [4], in [5] and in assay [6] was inactive. For the same compound, the outcome in assay [7], in assay [8], in assay [9], in [10], in assay [11] and in [12] was inactive. The outcome in assay [13], in assay [14], in assay [15], in [16] and in assay [17] was inactive.

As for `Cn1c(CN2CCN(c3ccccc3NS(C)(=O)=O)CC2)nc2ccccc21`, the result in [1], in [2], in [3], in assay [4], in [5] and in [6] was inactive. The result in assay [7], in [8], in assay [9], in assay [10], in [11] and in [12] was inactive. In addition, the result in assay [13], in assay [14], in assay [15], in assay [16] and in assay [17] was inactive.

`CC1CCN(CCc2nc3cc(NS(=O)(=O)c4ccc(F)cc4)ccc3n2C)CC1`: the outcome in assay [1], in assay [2], in assay [3], in assay [4], in [5] and in assay [6] was inactive. Also, the outcome in [7], in assay [8], in [9], in [10], in [11] and in [12] was inactive. Also, the outcome in assay [13], in assay [14], in [16] and in assay [17] was inactive. In assay [15], the potentiation is 7.72% (active).

On to `Cc1sc(NC(=O)C2CCCCC2C(=O)O)c(C(N)=O)c1-c1ccc(C(C)(C)C)cc1` (stereo not drawn), for which the outcome in assay [1], in assay [2], in [3], in assay [4], in assay [6] and in [7] was inactive. In addition, the outcome in assay [8], in assay [9], in [10], in [11], in assay [12] and in assay [13] was inactive. In addition, the result in assay [15], in assay [16] and in assay [17] was inactive. The inhibition is 95% (active) in [5] and 18.7% (active) in assay [14].

As to `COc1ccc(CNc2ccc(Cl)cc2)cc1Cn1ccnc1`, the outcome in assay [1], in [2], in assay [3], in assay [4], in assay [5] and in assay [6] was inactive. Further, the outcome in assay [7], in assay [8], in assay [9], in assay [10], in [11] and in assay [12] was inactive. The result in assay [13], in assay [14], in [15], in assay [16] and in assay [17] was inactive.

As to `Cc1ccc(Cn2c(=N)c(C(=O)NCCN3CCOCC3)cc3c(=O)n4ccccc4nc32)cc1`, the result in assay [1], in [2], in [3], in assay [5], in [6] and in assay [7] was inactive. In addition, the result in assay [8], in [9], in assay [10], in assay [11], in assay [12] and in assay [13] was inactive. Besides, the result in assay [14], in assay [15], in assay [16] and in assay [17] was inactive. Further, the potentiation in assay [4] is 31% (active).

As for `C=CCNC(=S)N1CCN(CCN=Cc2c(C)[nH]n(-c3ccc([N+](=O)[O-])cc3)c2=O)CC1`, the result in assay [1], in assay [2], in assay [3], in assay [4], in [5] and in [6] was inactive. For the same compound, the outcome in assay [7], in [8], in [9], in [10], in [11] and in [12] was inactive. For the same compound, the result in assay [13], in assay [14], in [15], in assay [16] and in [17] was inactive.

On to `CCOC(=O)CCSc1nc(C)cc(C(F)(F)F)c1C#N`, for which the result in [1], in [2], in assay [3], in assay [4], in [5] and in [6] was inactive. The outcome in assay [7], in assay [8], in assay [9], in assay [10], in assay [11] and in assay [12] was inactive. Moreover, the result in [13], in [14], in assay [15], in [16] and in assay [17] was inactive.

Turning to `Oc1c(Br)cc(Br)c(/C=N/n2c(-c3ccccc3)n[nH]c2=S)c1Br`, the outcome in assay [1], in [2], in assay [3], in assay [5], in [6] and in [7] was inactive. Besides, the result in assay [8], in assay [9], in assay [10], in [11], in assay [12] and in assay [13] was inactive. The result in [14], in assay [15], in assay [16] and in assay [17] was inactive. For the same compound, the potentiation in [4] was 18% (active).

`COc1ccc(CCNC(=O)C2CCN(C(=O)c3ccc(C(C)(C)C)cc3)CC2)cc1`: the outcome in assay [1], in [2], in assay [3], in [4], in assay [5] and in [6] was inactive. Besides, the result in assay [7], in assay [8], in assay [9], in [10], in assay [11] and in assay [12] was inactive. Moreover, the result in assay [13], in assay [14], in assay [15], in assay [16] and in assay [17] was inactive.

By inhibition is commonly meant the change of the read-out against control, counted positive when it falls.

For the origin of these results see PubChem BioAssay.
